This assay is described as follows: cell-free HIV fusion peptide-binding blockers – biochemical, uHTS, fluorescence dequenching, primary screen (AID 1986). Particulars: 30 min, stronger effect = higher value.
Setting [1] is: measured here: repeat confirmation average inhibition, at 18.6 µM.

For orientation: inhibition means the drop in the measured response relative to a control, in per cent.

Among all 290,000 compounds or so, about 890 (0.31%) were called active. This is one part of a sample in which actives are shown more often than they occur. Cut-off read from the data, not from the text of the source: active = inhibition mostly above about 52% (no sharp cut-off); inactive = mostly below about 76%.

For the molecule `O=C(NC1CCCC1)C(c1cccs1)N(C(=O)c1csnn1)c1ccccc1F` (centres undefined), the inhibition (at 20 µM) was 0.9% (inactive). For the molecule `Cc1cccn2c(=O)c3cc(C(=O)NCCCOC(C)C)sc3nc12`, the inhibition (at 20 µM) is 1% (inactive). For the molecule `COc1ccc(N2CC(C(=O)NCCc3c[nH]c4ccccc34)CC2=O)cc1` (centres undefined), the inhibition (at 20 µM) was 0.2% (inactive). On to `O=C1c2ccsc2SCCN1Cc1c(F)cccc1Cl`, for which the inhibition (at 20 µM) is -0.5% (inactive).

`CCOC(=O)c1cnc2c(N=Nc3ccccc3)c(N)nn2c1N`: for the setting “at 20 µM”, the inhibition is -0.1% (inactive). As for `O=[N+]([O-])c1sccc1CS(=O)(=O)c1ccccc1`, the inhibition (at 20 µM) was -1.5% (inactive). Turning to `Cn1c(=O)c2cc(S(=O)(=O)NCCC(=O)NC3CCCCCC3)ccc2n(C)c1=O`, the inhibition (at 20 µM) is -0.8% (inactive).

With `CCCCCCNc1cc2n(c(=O)n1)CCc1cc(OC)c(OC)cc1-2`, the inhibition (at 20 µM) was -3.2% (inactive). Take `CCOc1ccccc1-c1c2cc(O)c(=O)cc-2oc2cc(O)c(O)cc12`: for the setting “at 20 µM”, the inhibition is 118% (active). As for `O=C1NC(=S)S/C1=C\c1ccc(SCc2ccccc2)o1`, the inhibition by setting is: (at 20 µM) 72.3% (inactive); under setting [1], 15.9%. `OCC[n+]1ccc(/C=C/c2c[nH]c3ccccc23)cc1`: the inhibition (at 20 µM) is 53% (active). On the same count and under the same terms, then `Cc1nc(C2COc3ccccc3O2)sc1C(=O)O` (centres undefined), with 1.6% (inactive). For the molecule `COc1ccc(N2C(=O)c3cccc4c(N(C)CCO)ccc(c34)C2=O)cc1`, the inhibition (at 20 µM) was 150% (inactive). Same read-out and setting: in the case of `CN(C)n1cnc2ccsc2c1=O` it was 1.1% (inactive). Take `Cc1ccc(N=Cc2sc(O)c3ccccc23)cc1`: the inhibition is, setting by setting: (at 20 µM) 101% (active); under setting [1], 104%. The matching figures for `CNc1ccc(Br)cc(C(=O)/C=C/c2cccc(Cl)c2Cl)c1=O`: 61.9% (inactive) and 4.3%. Consider `Cc1cc(N2CCOCC2)n2nc(C(F)(F)F)c(-c3ccccc3)c2n1`, for which, for the setting “at 20 µM”, the inhibition was 0.1% (inactive). In the case of `O=C(NCC1CCCO1)c1ccc(CNS(=O)(=O)c2cccc(Cl)c2)cc1` (centres undefined), for the setting “at 20 µM”, the inhibition is -0.3% (inactive). Turning to `CSCC(C)N1CCC(Oc2cccc(C(=O)NCc3ccccn3)c2)CC1` (centres undefined), where the note is “at 20 µM”, the inhibition is 17% (inactive).

Consider `N#Cc1c(-c2ccccc2)nc(SCC(=O)Nc2ccccc2)[nH]c1=O`, for which, under “at 20 µM”, the inhibition was 22% (inactive). With `Cc1nnc(NC(=O)C23CC4CC(CC(C4)C2)C3)s1`, the inhibition (at 20 µM) is 2.2% (inactive). In the case of `COc1cc(/C=C2\SC(=Nc3ccccc3OC)NC2=O)ccc1O`, the inhibition (at 20 µM) was 8.2% (inactive). Take `O=C1NC(=S)N(C(=O)c2ccc(F)cc2)/C1=C/c1cccnc1`: the inhibition (at 20 µM) is 4.6% (inactive).

For the molecule `CCOCCCNC(=O)/C(C#N)=C/c1ccc(C)o1`, the inhibition (at 20 µM) is -0.3% (inactive). `CC(C)(C)C(=O)Nc1cccc(-c2nc3ccccc3[nH]2)c1`: under “at 20 µM”, the inhibition is 1.3% (inactive). Same read-out and setting: in the case of `Cc1nc(NC(=O)CSc2cc(C)c3ccccc3n2)c(Cl)cc1Cl` it was -0.4% (inactive).

Take `COc1ccc(C)cc1NC(=O)c1ccccc1NS(=O)(=O)c1ccc(Cl)s1`: for the setting “at 20 µM”, the inhibition was 60.5% (active). Consider `C(=N\Nc1nc(N2CCCC2)nc(N2CCCC2)n1)/c1ccncc1`, for which the inhibition (at 20 µM) was -0.1% (inactive).

Take `O=C(O)CN1C(=O)/C(=C\c2cc([N+](=O)[O-])ccc2OCc2ccccc2Cl)SC1=S`: the inhibition (at 20 µM) was 68.9% (active).

Take `CCOC(=O)C1=C(CC)OC(N)=C(C#N)C1c1ccc(OC)c(C)c1OC` (centres undefined): for the setting “at 20 µM”, the inhibition is -1.8% (inactive).

Turning to `COc1cc(/C=C2\N=C(c3ccccc3)OC2=O)ccc1OC(C)=O`, the inhibition (at 20 µM) is 1.1% (inactive). Regarding `CC(C(=O)N1CCN(C(=O)c2ccco2)CC1)n1sc2ccccc2c1=O` (centres undefined), the inhibition (at 20 µM) was 1.6% (inactive). The same measure, in the same setting: in the case of `O=[N+]([O-])c1c(NCCO)cc(N2CCC3(CC2)OCCO3)c2nonc12` it was -2.2% (inactive); in that of `COc1ccc2c3c(cccc13)OC2=O`, -1.2% (inactive). Still for that read-out and setting: then `N#C/C(=C/c1ccc(N2CCOCC2)o1)C(=O)Nc1ccccc1`, with 147% (inactive).

On to `CCOC(=O)c1c(-c2ccc(C)cc2)csc1NC(=O)/C(C#N)=C/c1ccc(O)c(OC)c1`, for which the inhibition is 95% (inactive) (at 20 µM) and 7.7% under setting [1].

Consider `CCN1C(=O)c2cccc3c(S(=O)(=O)Nc4ccncc4)ccc1c23`, for which the inhibition (at 20 µM) was 3.5% (inactive). Still for that read-out and setting: in the case of `S=C(Nc1ccc(Oc2ccccc2)cc1)N1CCOCC1` it was -0.2% (inactive); in that of `N/C(Cc1cccc2ccccc12)=N\OC(=O)COc1ccccc1`, 2.3% (inactive). The same measure, in the same setting: then `Cc1ccc(CS(=O)(=O)Cc2ccc(C(=O)NCCc3ccccc3)o2)cc1`, with 0.5% (inactive); and `CCCCC[C@H](O)/C=C/[C@@H]1[C@@H](C/C=C\CCCC(=O)O)[C@@H](O)C[C@H]1O`, with -0.8% (inactive). For `Cn1c(CCNC(=O)C(C)(C)C)nc2ccccc21`, the inhibition (at 20 µM) was 1.8% (inactive). On to `O=C(O)C(c1ccccc1)N1C(=O)/C(=C\c2ccc(-c3cccc(Cl)c3)o2)SC1=S` (centres undefined), for which the inhibition is, setting by setting: (at 20 µM) 91.2% (active); under setting [1], 120%. `Cc1ccccc1N=Cc1c(O)n(-c2nccs2)c(=O)c2ccccc12`: for the setting “at 20 µM”, the inhibition is 2.3% (inactive). Take `O=C(Nc1ccccc1)c1ccccc1NS(=O)(=O)c1ccc(Cl)s1`: the inhibition (at 20 µM) is 28.5% (inactive). For `CCOC(=O)N1CC=C2C(C#N)=C(N)C(C#N)(C#N)[C@H](c3ccccc3OCC)[C@H]2C1`, under “at 20 µM”, the inhibition was 0.7% (inactive). Regarding `COc1cc(/C=C2\SC(=Nc3ccccc3)NC2=O)cc(Cl)c1O`, the inhibition (at 20 µM) is 90% (active) and the inhibition under setting [1] is 60.8%. In the case of `CC(C)NC(=O)c1ccc(CN2CCC(Cc3ccccc3)CC2)cc1`, for the setting “at 20 µM”, the inhibition was -0.1% (inactive).

(Values after PubChem BioAssay AID1986 (Sanford-Burnham Center for Chemical Genomics, 2009).)
